SMILES strings stand for the structures. Values joined by “and” are separate entries in the source; they are usually repeats but may differ in a detail not shown here. Equal entries are not always repeated. Active and inactive are the calls of the source. The calls were made as follows: active = hit-call score of the fitted dose curve at least 0.9, where 1 is the maximum; inactive = score below 0.9.

The assay deals with Peroxisome proliferator-activated receptor gamma (Homo sapiens) (UniProt P37231). The assay is described as follows: ERF_TW_NR_COA_hPPARG: Eurofins (ERF) Nuclear Receptor (NR) Functional Coactivator Assay for human Peroxisome Proliferator-activated Receptor gamma (PPARg) Agonism, conducted at Taiwan lab site. On the procedure: ERF_TW_NR_COA_hPPARG is a biochemical, single-readout assay that uses extracted gene-proteins in a cell-free assay. Measurements were taken 16 hours after chemical dosing in a 96-well plate. See PPARgamma Human NHR Functional Agonist Coactivator Assay, Panlabs.ERF_TW_NR_COA_hPPARG is an assay component calculated from the ERF_TW_NR_COA_hPPARG assay. It is designed to measure FRET using a type of binding reporter as detected by fluorescence intensity of rosiglitazone with fluorimetry technology.Data from the assay component ERF_TW_NR_COA_hPPARG was analyzed at the assay endpoint, ERF_TW_NR_COA_hPPARG, in the positive analysis fitting direction relative to DMSO as the negative control and baseline of activity. Using a type of binding reporter, gain-of-signal activity can be used to understand changes in binding as they relate to gene PPARG. To generalize the intended target to other relatable targets, this assay endpoint is annotated to the nuclear receptor intended target family, where the subfamily is non-steroidal.
Sequence of Peroxisome proliferator-activated receptor gamma (Homo sapiens) (P37231 whole entry, looked up): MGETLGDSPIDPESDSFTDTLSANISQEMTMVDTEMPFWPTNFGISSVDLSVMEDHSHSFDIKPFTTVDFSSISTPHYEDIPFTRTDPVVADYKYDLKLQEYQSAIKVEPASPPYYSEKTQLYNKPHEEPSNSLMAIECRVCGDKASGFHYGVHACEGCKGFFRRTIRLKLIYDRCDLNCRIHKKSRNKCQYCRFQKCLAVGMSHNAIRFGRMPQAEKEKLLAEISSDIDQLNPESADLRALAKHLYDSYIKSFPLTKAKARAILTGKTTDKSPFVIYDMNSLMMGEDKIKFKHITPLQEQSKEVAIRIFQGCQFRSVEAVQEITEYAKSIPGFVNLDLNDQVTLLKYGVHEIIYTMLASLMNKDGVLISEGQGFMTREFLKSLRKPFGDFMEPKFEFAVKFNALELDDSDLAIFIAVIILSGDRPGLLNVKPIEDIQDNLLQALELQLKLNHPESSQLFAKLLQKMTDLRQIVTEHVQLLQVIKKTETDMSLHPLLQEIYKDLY
Human recombinant PPARgamma receptors expressed in insect cells are used. Test compound and/or vehicle is incubated with the 2 nM receptors and coactivator peptide for 180 minutes at room temperature. Determination of the amount of complex formed is read spectrofluorimetrically (excitation: 337 nm, emission: 520/490 nm). Test compound-induced increase fluorescence by 50 percent or more (>/=50%) relative to 1 uM GW1929 response indicates possible PPARgamma receptor agonist activity. Test compound-induced inhibition of 5 nM GW1929-induced fluorescence response by 50 percent or more (>/=50%) indicates receptor antagonist activity.
Consider `NC(=O)c1nc(-c2cccc(-c3cc(F)ccc3OCC(F)(F)C(F)(F)F)c2)n[nH]1`, for which the molecule was classed as inactive.

Regarding `O=C(O)CCC(F)(F)C(F)(F)C(F)(F)F`, the molecule was classed as inactive.

As for `O=C(CC(=O)C(F)(F)C(F)(F)C(F)(F)F)c1cccs1`, the concentration at half-maximal activity (AC50) was 44.4 µM (active) and 43.2 µM (active).

(Values after PubChem BioAssay AID2284376 (EPA ToxCast).)
